In PubChem BioAssay (Tox21) one finds Potency, activity change, negative = cytotoxicity and activation data, which are given here for 7 compounds.

The nature of experiment [1]: Nuclear factor erythroid 2-related factor 2/antioxidant responsive element (Nrf2/ARE) small molecule agonists: qHTS cell viability counter screen in human keratinocytes (AID 1919968; active = well fitted curve in the direction sought with a large enough effect in the repeat runs; an effect the other way counts as inactive or inconclusive; note: nearly all actives have a fitted effect of over 55% in size; note: potency is the fitted concentration of half-maximal effect). The method in brief: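 Parallel cytotoxicity read: KeratinoSens HaCaT cells, compound treatment 23 h, viability by CellTiter-Fluor fluorescence 1 h post-reagent.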
For orientation: qHTS replaces the single test concentration by a dilution series.

Experiment [2] in a line: Nuclear factor erythroid 2-related factor 2/antioxidant responsive element (Nrf2/ARE) small molecule agonists: luciferase reporter gene qHTS assay in human keratinocytes (AID 1919969). Note: nearly all actives have a fitted effect of over 35% in size.
Experiment [3] addresses Gonadotropin-releasing hormone receptor (Homo sapiens) (UniProt P30968). Description: Human gonadotropin-releasing hormone receptor (GnRHR) small molecule agonists, calcium flux assay in GnRHR-HEK293 cells (AID 1920063). Note: nearly all actives have a fitted effect of over 35% in size. In a few lines:
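Calcium flux, agonist mode, human GnRHR stably integrated in HEK293; dye 1 h at 37 C before compound; Ex/Em=480/540 kinetic read, 3 min; 15 concentrations, triplicate.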

The target of experiment [4] is KiSS-1 receptor (Homo sapiens) (UniProt Q969F8). The experiment in a line: Human kisspeptin (KISS1R) small molecule agonists, calcium flux assay in KISS1R-HEK293 cells (AID 1920064; active = well fitted curve in the direction sought with a large enough effect in the repeat runs; an effect the other way counts as inactive or inconclusive). In a few lines:
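Triplicate 15-concentration series were applied to dye-loaded human KISS1R HEK293 cells, and agonist-evoked calcium fluorescence was captured for 3 min.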
For orientation: Calcium flux is commonly read through the fluorescence of an indicator in the cells.

Experiment [5] in a line: G protein-coupled receptor (GPCR) small molecule agonists, calcium flux assay: HEK293 wild type cell line counter screen (AID 1920065). In a few lines: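 Non-specific calcium responders were flagged by adding DMSO-dissolved compounds to dye-loaded cells and reading 480/540 nm fluorescence each second for 3 min; ATP served as positive control.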
Experiment [6] is described as follows: p53 small molecule agonists, cell-based qHTS assay with human liver microsomes (AID 1963577). The method in brief: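 Cells carrying a p53-responsive bla reporter were rested 5 h (37 C, 5% CO2) before compound transfer. Human liver microsomes plus NADPH, 0.5 mg/mL final apiece, supplied metabolism during the 16 h 37 C exposure.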
A short description of experiment [7]: p53 small molecule agonists, cell-based qHTS assay with rat liver microsomes (AID 1963578). In a few lines: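 Fluorescence from a beta-lactamase reporter under a p53 response element was measured after cells had been incubated 16 h at 37 C with test compound and rat liver microsomes plus NADPH (0.5 mg/mL final each).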
Experiment [8] in a line: p53 small molecule agonists, cell-based qHTS assay with human liver microsomes: qHTS cell viability counter screen (AID 1963579). Note: nearly all actives have a fitted effect of over 45% in size. Note: potency is the fitted concentration of half-maximal effect. The method in brief:
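Seed p53RE-bla cells at 4,000 per well; incubate 5 h at 37 C; add compound, human liver microsomes and NADPH; incubate 16 h at 37 C; add CellTiter-Glo; after 30 min at room temperature, read luminescence.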

The nature of experiment [9]: p53 small molecule agonists, cell-based qHTS assay with rat liver microsomes: qHTS cell viability counter screen (AID 1963580). Note: nearly all actives have a fitted effect of over 45% in size. In a few lines:
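After the beta-lactamase ratio was read, CellTiter-Glo was added to the same wells and luminescence measured at 30 min; cells had been treated 16 h at 37 C with compounds, rat liver microsomes and NADPH (0.5 mg/mL final each).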

The nature of experiment [10]: p53 small molecule agonists, cell-based qHTS assay: qHTS cell viability counter screen (AID 1963581). Note: nearly all actives have a fitted effect of over 45% in size. The method in brief: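 Multiplexed with the reporter read, a CellTiter-Glo step (30 min, room temperature) gauges ATP-based viability of HCT-116 p53RE-bla cells after 16 h compound incubation at 37 C.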
The nature of experiment [11]: p53 small molecule agonists, cell-based qHTS assay (AID 1963582; active = well fitted activation curve with a large enough effect in the signal ratio in the repeat runs, not every such curve was filed as active; the % refers to the signal ratio). In a few lines: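 Beta-lactamase reporter cells (p53RE-bla) treated with compounds for 16 h at 37 C; FRET substrate, 2 h, room temperature; fluorescence intensity.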
Experiment [12] has as its target 5-hydroxytryptamine receptor 2A (Homo sapiens) (UniProt P28223). The experiment in a line: 5-hydroxytryptamine receptor 2A (HTR2A) small molecule antagonists, cell-based qHTS assay (AID 1963586). Note: nearly all actives have a fitted effect of over 45% in size. In a few lines: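 CHO cells stably expressing human HTR2A were plated for 18 h at 37 C, then loaded with calcium dye for 1 h. Compounds were preincubated 5 min at room temperature before DOI (4 nM solution) was added. Kinetic fluorescence was read for 3 min.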

Experiment [13] shares this target. Description: 5-hydroxytryptamine receptor 2A (HTR2A) small molecule agonists, cell-based qHTS assay (AID 1963587). Note: nearly all actives have a fitted effect of over 30% in size. The method in brief:
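CHO cells stably expressing human HTR2A, plated 18 h, loaded with calcium dye 1 h at 37 C. Agonist mode: compounds added and intracellular calcium fluorescence recorded kinetically for 2 min at 1 sec intervals.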

Experiment [14] concerns the target Muscarinic acetylcholine receptor M1 (Homo sapiens) (UniProt P11229). Description: Cholinergic receptor muscarinic 1 (CHRM1) small molecule antagonists, cell-based qHTS assay (AID 1963588). Note: nearly all actives have a fitted effect of over 40% in size. The method in brief:
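Compounds were tested at 15 concentrations in three independent runs. Dye-loaded CHRM1-CHO cells were exposed 5 min at room temperature before stimulation by acetylcholine added at 50nM. Intracellular calcium was read kinetically on FDSS for 3 min.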

Experiment [15] has the same target. Description: Cholinergic receptor muscarinic 1 (CHRM1) small molecule agonists, cell-based qHTS assay (AID 1963589). Note: nearly all actives have a fitted effect of over 35% in size. The method in brief: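 qHTS, 15-point titration, 3 independent runs: compounds pin-transferred onto dye-loaded CHRM1-CHO cells (human M1), calcium fluorescence followed every second to detect agonism.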
A short description of experiment [16]: cAMP Responsive Elements (CRE) small molecule agonists, cell-based qHTS assay (AID 1963590). The method in brief: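 Quantitative HTS for CRE agonists: HEK 293T CRE-bla cells, overnight plating, 3 h compound incubation at 37 C/5% CO2, then 2 h room-temperature LiveBLAzer B/G FRET substrate loading.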
Experiment [17] in a line: cAMP Responsive Elements (CRE) small molecule antagonists, cell-based qHTS assay (AID 1963591; active = well fitted inhibition curve with a large enough effect in the signal ratio in the repeat runs, not every such curve was filed as active; the % refers to the signal ratio). The method in brief: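 Fluorescence intensity from cleaved LiveBLAzer B/G substrate (2 h, room temperature) quantified CRE-bla activity in HEK 293T cells exposed 3 h to compound with 0.25 uM final NKH477.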
The target of experiment [18] is Beta-2 adrenergic receptor (Homo sapiens) (UniProt P07550). The experiment in a line: Adrenergic beta2 receptor (ADRB2) small molecule antagonists, cell-based qHTS assay (AID 1963592). Note: series mostly up to about 92 µM; nearly all actives have a fitted effect of over 50% in size. The method in brief: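 Assay format: CHO-ADRB2 cells, 18-20hr seeding at 37C/5% CO2, then compound plus 1nM isoproterenol agonist mix for 0.5hr RT. Homogeneous time-resolved fluorescence cAMP detection after 1hr, expressed as 665/615 nm ratio.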

In experiment [19] the target is D(2) dopamine receptor (Homo sapiens) (UniProt P14416). Description: Dopamine D2 receptor (DRD2) small molecule agonists, cell-based qHTS assay (AID 1963594). Note: nearly all actives have a fitted effect of over 35% in size. In a few lines: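 HEK293 cells stably expressing human DRD2, pre-treated with PDE inhibitor Ro20-1724 (0.1 mM final) and compound 10 min at room temperature, then stimulated with NKH477 (200nM […]) for 30 min. cAMP read by HTRF (665/620 nm).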

For experiment [20], the target named is Beta-2 adrenergic receptor (Homo sapiens) (UniProt P07550). The experiment in a line: Adrenergic beta2 receptor (ADRB2) small molecule agonists, cell-based qHTS assay (AID 1963593).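 Note: CHO cells stably overexpressing human ADRB2.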 The method in brief: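 CHO cells stably over-expressing ADRB2 were plated overnight at 37C, then dosed with compounds plus a stimulation mix containing 100uM IBMX and 25uM Ro-20-1724 for 0.5hr at room temperature. cAMP was measured by HTRF competition, 1hr.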

A number with no mark means an inactive call. Inconclusive results are not listed. Where a structure was tested more than once in an assay, its records may differ in their call. Active and inactive are the calls of the source. Unless noted, calls come from the whole dose curve.
% is set by controls: 0 for no effect and ±100 for the full control effect.

Chain of Gonadotropin-releasing hormone receptor (Homo sapiens) (P30968 whole entry, looked up): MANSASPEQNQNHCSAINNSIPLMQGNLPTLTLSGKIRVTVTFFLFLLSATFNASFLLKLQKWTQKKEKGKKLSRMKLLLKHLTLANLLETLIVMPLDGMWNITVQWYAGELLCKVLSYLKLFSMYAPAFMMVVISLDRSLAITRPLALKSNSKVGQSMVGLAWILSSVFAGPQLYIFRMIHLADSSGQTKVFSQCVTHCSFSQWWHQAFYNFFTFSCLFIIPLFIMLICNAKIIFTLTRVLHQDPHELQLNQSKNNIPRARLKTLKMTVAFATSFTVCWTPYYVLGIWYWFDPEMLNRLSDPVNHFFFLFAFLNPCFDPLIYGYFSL
Chain of Beta-2 adrenergic receptor (Homo sapiens) (P07550 whole entry, looked up): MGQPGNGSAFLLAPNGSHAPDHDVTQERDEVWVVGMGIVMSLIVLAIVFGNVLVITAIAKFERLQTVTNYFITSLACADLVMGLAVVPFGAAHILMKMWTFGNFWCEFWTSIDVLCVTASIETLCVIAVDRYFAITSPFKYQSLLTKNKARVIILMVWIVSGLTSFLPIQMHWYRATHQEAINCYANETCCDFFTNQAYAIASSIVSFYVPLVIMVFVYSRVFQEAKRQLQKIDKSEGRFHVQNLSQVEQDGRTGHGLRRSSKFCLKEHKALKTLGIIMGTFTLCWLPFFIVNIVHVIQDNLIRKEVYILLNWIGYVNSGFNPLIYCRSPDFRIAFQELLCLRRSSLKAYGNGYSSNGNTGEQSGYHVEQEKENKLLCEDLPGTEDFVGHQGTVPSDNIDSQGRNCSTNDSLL
Chain of KiSS-1 receptor (Homo sapiens) (Q969F8 whole entry, looked up): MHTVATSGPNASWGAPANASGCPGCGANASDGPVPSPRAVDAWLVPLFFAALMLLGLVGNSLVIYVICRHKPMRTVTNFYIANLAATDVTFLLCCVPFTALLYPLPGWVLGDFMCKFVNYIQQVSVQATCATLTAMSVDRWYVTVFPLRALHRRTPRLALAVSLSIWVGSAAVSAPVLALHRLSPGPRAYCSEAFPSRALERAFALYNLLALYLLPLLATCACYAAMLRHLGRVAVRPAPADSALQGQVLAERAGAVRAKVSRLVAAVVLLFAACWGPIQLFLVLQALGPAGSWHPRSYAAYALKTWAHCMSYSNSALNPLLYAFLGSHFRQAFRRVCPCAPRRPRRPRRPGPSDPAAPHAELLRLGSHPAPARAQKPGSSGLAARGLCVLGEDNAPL
Chain of 5-hydroxytryptamine receptor 2A (Homo sapiens) (P28223 whole entry, looked up): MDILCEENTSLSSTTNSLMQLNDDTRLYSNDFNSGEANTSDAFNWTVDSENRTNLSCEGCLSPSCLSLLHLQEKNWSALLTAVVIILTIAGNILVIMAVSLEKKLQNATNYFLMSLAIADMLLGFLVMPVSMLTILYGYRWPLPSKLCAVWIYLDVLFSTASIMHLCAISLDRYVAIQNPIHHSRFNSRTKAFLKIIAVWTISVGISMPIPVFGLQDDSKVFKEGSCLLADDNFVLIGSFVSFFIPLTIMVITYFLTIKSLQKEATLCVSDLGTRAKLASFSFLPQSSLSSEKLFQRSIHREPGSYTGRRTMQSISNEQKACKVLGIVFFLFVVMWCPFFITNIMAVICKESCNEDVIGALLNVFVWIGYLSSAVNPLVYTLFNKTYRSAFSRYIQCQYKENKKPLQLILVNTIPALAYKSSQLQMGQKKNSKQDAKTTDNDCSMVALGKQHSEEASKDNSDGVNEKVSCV
Chain of Muscarinic acetylcholine receptor M1 (Homo sapiens) (P11229 whole entry, looked up): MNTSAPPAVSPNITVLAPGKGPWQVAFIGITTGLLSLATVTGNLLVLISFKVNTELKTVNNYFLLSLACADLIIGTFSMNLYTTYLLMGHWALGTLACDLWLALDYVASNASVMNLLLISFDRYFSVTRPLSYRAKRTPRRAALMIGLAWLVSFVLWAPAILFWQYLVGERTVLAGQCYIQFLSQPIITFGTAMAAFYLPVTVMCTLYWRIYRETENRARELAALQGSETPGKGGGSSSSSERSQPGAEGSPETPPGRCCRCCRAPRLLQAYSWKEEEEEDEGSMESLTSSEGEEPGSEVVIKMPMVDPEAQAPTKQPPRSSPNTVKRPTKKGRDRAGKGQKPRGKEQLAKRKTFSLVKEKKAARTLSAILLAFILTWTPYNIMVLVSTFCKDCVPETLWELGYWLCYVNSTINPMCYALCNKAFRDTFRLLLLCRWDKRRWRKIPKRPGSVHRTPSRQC
Chain of D(2) dopamine receptor (Homo sapiens) (P14416 whole entry, looked up): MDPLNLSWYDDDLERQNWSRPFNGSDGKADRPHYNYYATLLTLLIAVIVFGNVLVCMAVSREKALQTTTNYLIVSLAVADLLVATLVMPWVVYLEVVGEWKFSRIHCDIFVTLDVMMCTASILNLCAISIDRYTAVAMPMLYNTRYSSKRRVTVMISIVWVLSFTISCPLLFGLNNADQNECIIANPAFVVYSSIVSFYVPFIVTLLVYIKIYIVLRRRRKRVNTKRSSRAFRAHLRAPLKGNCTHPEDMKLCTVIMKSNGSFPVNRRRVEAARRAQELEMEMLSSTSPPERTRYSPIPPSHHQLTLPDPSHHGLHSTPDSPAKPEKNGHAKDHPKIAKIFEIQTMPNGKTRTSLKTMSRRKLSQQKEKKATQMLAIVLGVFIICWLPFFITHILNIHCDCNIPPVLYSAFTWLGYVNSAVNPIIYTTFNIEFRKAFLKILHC

For `COc1ccccc1N=Nc1c(S(=O)(=O)O)cc2cc(S(=O)(=O)O)cc(NC(C)=O)c2c1O`, the Potency in [1] was 40.7 µM (active). The Potency result in experiment [2], in [3], in experiment [4], in experiment [5], in [6] and in experiment [7] was “inactive” throughout. In addition, the Potency result in [8], in experiment [9], in experiment [10], in experiment [11], in experiment [12] and in experiment [13] was “inactive” each time. Besides, the Potency result in experiment [14], in [15], in experiment [16] and in experiment [17] was “inactive” each time.
For the compound `NNc1nncc2ccccc12`, the results for the Potency in [1] and in experiment [8] were 30.6 µM (active) and 32.4 µM (active), respectively. The results for the activity change, negative = cytotoxicity in experiment [1], in [8] and in experiment [9] were -11.5% [at 19 µM], -0.157% [at 13.5 µM] and 0.405% [at 13.5 µM], respectively. Besides, the Potency entry in experiment [3], in experiment [4], in [5], in experiment [6], in [7] and in experiment [11] was “inactive” throughout. For the same compound, the Potency result in [17], in [18] and in experiment [19] was “inactive” each time. Besides, the activation in [16] is 0.777% [at 19 µM].
As for `CC(C)=CCC/C(C)=C/C#N`, the Potency result in experiment [1], in experiment [2], in experiment [3], in experiment [4], in [5] and in experiment [6] was “inactive” in each case. Moreover, the Potency entry in experiment [7], in [8], in experiment [9], in experiment [10], in experiment [11] and in [12] was “inactive” throughout. Moreover, the Potency entry in [13], in [14], in experiment [15], in experiment [16], in experiment [17] and in [18] was “inactive” each time. The Potency entry in experiment [20] and in [19] was “inactive” in each case.
`NC(=S)N/N=C/c1cccnc1`: the Potency entry in [1], in experiment [2], in [3], in experiment [4], in experiment [5] and in experiment [6] was “inactive” throughout. Also, the Potency entry in [7], in [8], in [9], in experiment [10], in experiment [11] and in [12] was “inactive” in each case. Also, the Potency entry in [13], in experiment [14], in [15], in experiment [16], in experiment [17] and in experiment [18] was “inactive” each time. For the same compound, the Potency entry in experiment [20] and in [19] was “inactive” each time.
As to `CCCC(C)CO` (configuration not stated), the Potency result in experiment [1], in experiment [2], in experiment [3], in experiment [4], in experiment [5] and in [6] was “inactive” throughout. Also, the Potency result in [7], in experiment [8], in experiment [9], in experiment [10], in [11] and in experiment [12] was “inactive” each time. In addition, the Potency result in experiment [13], in [14], in experiment [15], in [16], in experiment [17] and in [18] was “inactive” each time. Besides, the Potency entry in experiment [20] and in experiment [19] was “inactive” throughout.
In the case of `CCC(C)(Oc1ccc(C2(c3ccc(OC(C)(CC)C(=O)O)cc3)CCCCC2)cc1)C(=O)O` (configuration not stated), the Potency result in experiment [1], in [2], in [3], in [4], in experiment [5] and in [6] was “inactive” in each case. The Potency entry in experiment [7], in experiment [8], in [9], in experiment [10], in experiment [11] and in experiment [12] was “inactive” each time. The Potency result in experiment [13], in [14], in experiment [15], in [16], in experiment [17] and in [18] was “inactive” each time. The Potency result in experiment [20] and in experiment [19] was “inactive” throughout.
Regarding `CC(C)(c1ccccc1)c1ccc(Nc2ccc(C(C)(C)c3ccccc3)cc2)cc1`, the Potency result in experiment [1], in [2], in experiment [3], in [4], in [5] and in experiment [6] was “inactive” each time. Moreover, the Potency entry in experiment [7], in experiment [8], in experiment [9], in experiment [10], in [11] and in experiment [12] was “inactive” in each case. Also, the Potency result in experiment [13], in [14], in experiment [15], in experiment [16], in experiment [17] and in experiment [18] was “inactive” in each case. The Potency result in experiment [20] and in [19] was “inactive” each time.
